Test results: PubChem BioAssay (NCI)
Compounds without any hit were thinned out: in the full panel of roughly 83,000, 20% have a hit.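 Negative percent growth values reflect cell death: -40 means 40% of the cells present at the start died, and -100 means all died.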 A number with no mark means an inactive call. The source made the active and inactive calls. How the source made its calls: active means growth percent below 10; inactive means the rest.

Assays:
Experiment in all cases: NCI-60 one-dose screen, 48 h (100 = growth as untreated, 0 = no growth, -100 = all killed)
Details in all cases: 10 µM unless noted
[1] = system: NCI-H23 lung
[2] = system: NCI-H226 lung
[3] = system: NCI-H322M lung
[4] = system: HOP-62 NSCLC
[5] = system: NCI-H460 lung
[6] = system: HOP-92 NSCLC
[7] = system: NCI-H522 lung
[8] = system: A549/ATCC NSCLC
[9] = system: 786-0 renal
[10] = system: COLO 205 colon
[11] = system: DU-145 prostate
[12] = system: K-562 leukemia
[13] = system: MALME-3M melanoma
[14] = system: MDA-MB-231 breast
[15] = system: RXF 393 renal
[16] = system: SF-268 CNS
[17] = system: SF-295 CNS
[18] = system: SF-539 CNS
[19] = system: UACC-257 melanoma
[20] = system: M14 melanoma

| Compound | growth [1] | growth [2] | growth [3] | growth [4] | growth [5] | growth [6] | growth [7] | growth [8] | growth [9] | growth [10] | growth [11] | growth [12] | growth [13] | growth [14] | growth [15] | growth [16] | growth [17] | growth [18] | growth [19] | growth [20] |
| --- | --- | --- | --- | --- | --- | --- | --- | --- | --- | --- | --- | --- | --- | --- | --- | --- | --- | --- | --- | --- |
| O=C1Nc2ccccc2/C1=C/C(=O)c1ccc(N2CCCC2)cc1 | 31.8% | 73.4% | 81.8% | 33.4% | 9.75% (active) | 40.4% | -2.44% (active) | 54.4% | 100% | 8.29% (active) | 12.3% | 14.3% | 39.3% | 47.2% | 20.6% | 21.9% | 68.8% | 4.58% (active) | 78.1% | 108% |
| CCCCC(CCCCCC(CCCC)C1NC(C)Cc2cc(OC)c(OC)cc21)C1NC(C)Cc2cc(OC)c(OC)cc21 (stereo not given) | -81.4% (active) | -77.8% (active) | -39.4% (active) | -97.2% (active) | -73.8% (active) | -57.8% (active) | -87.7% (active) | -80.9% (active) | -98.4% (active) | -96.9% (active) | -100% (active) | -76.8% (active) | -73.4% (active) | -67.4% (active) | -89.4% (active) | -88.6% (active) | -70.7% (active) | -95.8% (active) | -80.6% (active) | -90.2% (active) |
| COc1cc2c(cc1OC(C)=O)C(=O)CCCC2 | 93.6% | 98.1% | 89.9% | 75.4% | 105% | 79% | 78% | 85.8% | 86.9% | 135% | 128% | 186% | 93.3% | 112% | 94.2% | 107% | 107% | 90.9% | 86.7% | 87.9% |
| C=C(C)[C@@H]1CC[C@]2(C)[C@H](CC[C@@H]3[C@@H]([C@@](C)(O)CCC=C(C)C)CC[C@]32C)[C@@]1(C)CCC(=O)N1CCN(C)CC1 | -72% [100 µM] (active) | -72% [100 µM] (active) | -97.5% [100 µM] (active) | -93% [100 µM] (active) | -82.2% [100 µM] (active) | -89.9% [100 µM] (active) | -81.1% [100 µM] (active) | 0.566% [100 µM] (active) | -92.7% [100 µM] (active) | -80.8% [100 µM] (active) | -80% [100 µM] (active) | 1.77% [100 µM] (active) | -89.6% [100 µM] (active) | -95.8% [100 µM] (active) | -93.7% [100 µM] (active) | -79.4% [100 µM] (active) | -88.7% [100 µM] (active) | -94% [100 µM] (active) | -59.9% [100 µM] (active) | -70.5% [100 µM] (active) |
| C=C1C(=O)O[C@H]2[C@H]1CC/C(COC(=O)NCc1ccc(Cn3c(=O)sn(-c4ccc(Cl)cc4)c3=O)cc1)=C\CC[C@@]1(C)O[C@@H]21 | 94.9% | 87.4% | 104% | 106% | 101% | 45.5% | -8.38% (active) | 95.9% | 70.8% | 24% | 18.1% | 6.2% (active) | 65.2% | 54.7% | 62% | 83.7% | 99.5% | 90.8% | 72.9% | 59.2% |
| O=S(=O)(NCCCNc1nccc(-c2c(-c3cccc(F)c3)nc3occn23)n1)c1cccc2ccccc12 | 63.9% | 36.3% | 64.6% | 74.4% | 18.7% | 63.9% | 51.1% | 33.5% | 46.5% | -18.1% (active) | 41.4% | 4.01% (active) | 31.1% | -0.0227% (active) | 47.9% | 36.6% | 52.8% | 61.8% | 58.3% | 31.8% |
| Cc1nc(Cl)cc(N(c2cc(Cl)nc(C)n2)c2ncc(C(=O)Nc3c(C)cccc3Cl)s2)n1 | 78.2% | 59.3% | 52.2% | 39.4% | 59.5% | -33.5% (active) | 53.7% | 50.5% | 40.1% | 67.7% | 76.5% | 6.72% (active) | 62.5% | 24% | 3.03% (active) | 47% | 50.4% | 38.9% | 79.6% | 79.6% |
